Hit rate of the full screen: of about 1,800 compounds, fewer than 10 were called active. Not shown: some 44% with an inconclusive outcome.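 Rule for the calls: active = compound lowering the normal-ribosome reporter at least twice as much as the humanized-ribosome reporter, growth loss under a set limit; inconclusive = no clear call, values can overlap the other calls; inactive = the rest.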 These entries were drawn from the full list.
experiment: growth inhibition of wild-type GFP E. coli, dose response, h34 mutant RFP, cherry-pick (AID 977624); settings: E. coli wild-type GFP strain growth, fluorescence, 24 h; series mostly up to 50 µM

outcome, inactive:
Cc1cccc(C)c1Nc1ncnc2ccccc12
Cc1ccc(-c2n[nH]c(S(C)(=O)=O)c2C#N)cc1
C=CCN(c1ccccc1)S(=O)(=O)c1cccc2cccnc12
Cc1nn(Cc2cccc(F)c2)c(C)c1NC(=O)c1c(Cl)cnn1C
COc1ccc(NC(=O)CCC(=O)c2cccs2)cc1S(=O)(=O)Nc1ccc(Cl)cc1
C[C@@H]1CN([C@H](C)CO)C(=O)CCCn2nncc2CO[C@@H]1CN(C)C(=O)Nc1ccc(C(F)(F)F)cc1
COc1ccccc1OCC(=O)Nc1ccc(S(=O)(=O)N2CCCCCC2)cc1
CN(C)CCCN(C(=O)CCSc1ccccc1)c1nc2cc3c(cc2s1)OCO3
CCCC(=O)N(CCc1ccc(OC)cc1)Cc1nc2ccccc2c(=O)[nH]1
Cc1ccc(NC(=O)c2c(C)noc2-c2snnc2C)cc1
COC(=O)c1sc(C(C)(C)C)cc1CS(=O)(=O)c1ccc(Cl)cc1
CCc1ccc(NC(=O)COC(=O)CCCC2=NS(=O)(=O)c3ccccc3N2)cc1
CCn1c(-c2ccccc2Cl)nn(CC(=O)Nc2ccccc2OC)c1=S
C[C@@H]1CCCCO[C@@H](CN(C)C)[C@@H](C)CN([C@@H](C)CO)C(=O)c2cc(NC(=O)Nc3cccc4ccccc34)ccc2O1
CC(C)CNc1nc(S(=O)(=O)c2ccccc2)c(Cl)s1
Cc1ccc(-c2nc(CN3CCCCC3c3cccc(F)c3)c(C)o2)o1 (configuration not stated)
CCOC(=O)c1c(C)nsc1NCc1ccccc1
CC(C)CN1C(=O)c2ccc(C(=O)Nc3ccncc3)cc2C1=O
COc1cccc(C(NC(C)=O)c2nc(-c3ccccc3OC)cs2)c1 (configuration not stated)
Cc1cccc(-c2ccc([C@H]3[C@H]4CN(S(=O)(=O)c5ccccc5C)CCCCN4[C@H]3CO)cc2)c1
CC(=O)Nc1cccc(NC(=O)CSc2ccc(-c3cccnc3)nn2)c1
CCOC(=O)c1cc(-c2ccc(OC)cc2)n[nH]1
CCN(CC)CCN(C(=O)c1ccc2c(c1)OCCO2)c1nc2c(Cl)cccc2s1
CN(C)Cc1nc2ccccc2c(=O)n1Cc1nc(-c2cccc([N+](=O)[O-])c2)cs1
COc1cccc(NC(=O)COC(=O)Cc2ccccc2[N+](=O)[O-])c1
CCOC(=O)Cc1nnc(NC(=O)CSc2nc3ccccc3[nH]2)s1
O=C(O)CCCCCCCCc1cn(CC2CCCCC2)nn1
O=C(Nc1ccncc1)c1ccc(S(=O)(=O)Nc2ccccc2)cc1
Cc1cccc(OCCC(=O)Nc2ccc(F)c(F)c2)c1
CCN(CC(=O)Nc1cccc(C#N)c1)CC(=O)Nc1cccc(OC)c1
C=C(C)Cn1c(=O)c2c(nc3n2CC(C)CN3Cc2ccccc2)n(C)c1=O (configuration not stated)
O=S1(=O)N[C@H](Cc2ccccc2)COc2cccc(N3CCC[C@H]3CO)c21
Cc1ccccc1-n1ncc2c1CC(C)(C)CC2NC(=O)CCN1Cc2ccccc2C1=O (configuration not stated)
O=C(Nc1ccc2c(c1)OCO2)c1cccc(S(=O)(=O)N2CCCC2)c1
CCOc1ccccc1NC(=O)c1ccc2ccccc2c1
CC(=O)c1c(C)nn(CC(O)COc2ccc3c(c2)CCC3)c1C (configuration not stated)
Cn1nc(C(C)(C)C)c([N+](=O)[O-])c1C(=O)Nc1ccc(Br)cc1
COc1ccccc1C(=O)COC(=O)c1cccs1
Nc1nc(Nc2ccccc2F)nc(N2CCOCC2)c1[N+](=O)[O-]
O=C(c1cc(S(=O)(=O)N2CCOCC2)ccc1Cl)N1CCc2ccccc2C1
CSc1nc2nc3c(cc2c(=O)n1-c1ccccc1C)CCCC3
Cc1cc([N+](=O)[O-])nn1CC(=O)Nc1cc(F)ccc1F
Nc1ccccc1Sc1ccc(C(F)(F)F)cc1[N+](=O)[O-]
Cc1noc(C)c1COc1cccc(C(=O)N2CCc3ccccc32)c1
CCCc1nc2oc3c(NCCCN(C)C)ncnc3c2c2c1CCCC2
O=C(c1ccc2c(c1)CCN2S(=O)(=O)c1ccccc1)N1CCN(c2ccccc2)CC1
O=C(O)c1ccc(-c2nc(-c3ccccc3)cs2)cc1
CCc1ccc2nc(N(CCCN(C)C)C(=O)c3ccc4c(c3)OCCO4)sc2c1
Nc1ncncc1-c1ccc(Cl)cc1
CC(=O)Nc1ccc(S(=O)(=O)Nc2cccc(-c3nc4cc(C)ccc4o3)c2)cc1
OCCN(Cc1ccccc1)Cc1ccc(F)c(F)c1
COC(=O)c1ccccc1NC(=O)c1ccc2c(c1)CC(C)O2 (configuration not stated)
O=C(CN1CCCCC1)Nc1ccccc1-c1ccccc1
Cc1cc(C(=O)OCC(=O)Nc2cccc(S(N)(=O)=O)c2)c2ccccc2n1
COc1cccc(S(=O)(=O)N2CCCCN3[C@H](CO)[C@H](c4ccc(C#CC(C)C)cc4)[C@@H]3C2)c1
Cc1sc(NC(=O)CN2CCOCC2)nc1-c1ccc2c(c1)CCN2S(=O)(=O)c1ccccc1
Cc1ccc2nc(SCC(=O)c3ccc4c(c3)NC(=O)CO4)[nH]c2c1
COc1cccc(NC(=O)CN(C)CC(=O)Nc2ccc(Br)cc2)c1
COc1ccc(S(=O)(=O)N(C)C)cc1NC(=O)c1ccc2c(c1)NC(=O)C(C)S2 (configuration not stated)
COc1cc(-c2cc3nc(NCCc4ccncc4)ccn3n2)cc(OC)c1OC
N#Cc1ccc(OCC(=O)N2CCN(S(=O)(=O)c3ccc(Cl)s3)CC2)cc1
Cc1ccc(NC(=O)c2ccc([N+](=O)[O-])o2)c(C)c1
COc1ccc(Cn2c(=O)c3[nH]cnc3n(-c3ccc(C)cc3)c2=O)cc1
S=C1SCN(Cc2cccnc2)CN1Cc1ccccc1
CCOc1ccc(CCNC(=O)CCn2ccc3cc(S(=O)(=O)N4CCCC4)ccc32)cc1
O=C(c1ccc(N2CCCCC2)c([N+](=O)[O-])c1)N1CCN(c2ccccn2)CC1
CN(C(=O)COc1ccccc1C(=O)NCCOc1ccccc1)c1ccccc1

Reference: PubChem BioAssay AID977624 (Broad Institute, 2014)
